Screens: PubChem BioAssay, several laboratories
MOR-DOR inv ag-1: inverse agonists of human mu-delta opioid receptor heterodimerization | P35372+P41143 | cell-based MOR-DOR heterodimer luminescence, inverse agonism | inhibition, % at 9.3 µM | 340,000 tested, 0.21% active | AID 504357; in the data active = inhibition above about 22%, passing the limit was not always enough;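 also: 0% = cells with DMSO and 100% = wells without cells with DMSO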
Yeast superoxide: caloric restriction mimetics inhibiting age-related superoxide in yeast; S. cerevisiae aged cells, superoxide DHE fluorescence; active compounds read low; superoxide response (% of plate mean), % at 10 µM; 330,000 tested, 0.18% active;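 active = superoxide response under a set limit, about three screen SD below normal, cut at about 65% in these data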;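 also: yeast aged for seven days with compound at 30 °C before DHE staining; 100% = average MFI of all compound-treated wells on the plate with controls excluded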
MOR-DOR ag-1: agonists of human mu-delta opioid receptor heterodimerization | cells, OPRM1-OPRD1 heterodimerization, luminescence | P35372+P41143 | 340,000 tested, 0.3% active | activation, % at 9.3 µM; in the data active = activation above about 18%;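 also: 0% = vehicle-treated cells and 100% = reference agonist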
HTR5A ag ctr: HTR5A agonism, opioid heterodimer counter-screen; 340,000 tested, 0.61% active; AID 504692; HTR5A agonist assay, luminescence, cell-based; activation, % at 9.3 µM; in the data active = activation mostly above about 9.5%, no sharp cut-off; inactive = mostly below about 7.6%;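 also: 0% = cells with vehicle only and 100% = reference agonist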
Target sequence (P47898 whole entry, looked up): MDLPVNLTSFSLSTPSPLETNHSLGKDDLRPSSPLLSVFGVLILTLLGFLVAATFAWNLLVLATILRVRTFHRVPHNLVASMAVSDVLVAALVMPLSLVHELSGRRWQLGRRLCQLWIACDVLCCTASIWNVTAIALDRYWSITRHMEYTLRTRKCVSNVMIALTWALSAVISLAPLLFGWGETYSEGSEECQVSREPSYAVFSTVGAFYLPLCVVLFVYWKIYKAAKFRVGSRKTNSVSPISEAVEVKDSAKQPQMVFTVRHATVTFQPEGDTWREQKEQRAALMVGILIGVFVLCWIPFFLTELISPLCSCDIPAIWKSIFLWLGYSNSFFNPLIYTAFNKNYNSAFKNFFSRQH
PvdQ inh: P. aeruginosa PvdQ acylase inhibition. purified PvdQ acylase, fluorescence plate reader. inhibition, % at 10 µM. 340,000 tested, 0.063% active. AID 488965; in the data active = inhibition above about 30%, passing the limit was not always enough; inconclusive = no clear call, values can overlap the other calls;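 also: 0% = vehicle neutral wells and 100% = reference inhibitor wells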
HTR5A inv ag: inverse agonist of human HTR5A in OPRM1-OPRD1 counter-screen; P47898; HTR5A cell line, luminescence, inverse agonism; inhibition, % at 9.3 µM; 340,000 tested, 0.083% active; AID 504634; in the data active = inhibition mostly above about 23%, no sharp cut-off; inactive = mostly below about 18%;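 also: 0% = cells with DMSO and 100% = no-cell wells with DMSO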
OPRM1-D1 inv cf: OPRM1-OPRD1 heterodimer inverse agonism, confirmation; shares compounds with MOR-DOR inv ag-1; cells expressing OPRM1/OPRD1 heterodimer, luminescence; inhibition, % at 9.3 µM; 580 tested, 20% active; AID 504900; in the data active = inhibition above about 32%;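 also: 0% = cells with DMSO and 100% = wells lacking cells with DMSO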
HTR5A inv ctr2: inverse agonist of human HTR5A in OPRM1-OPRD1 counter-screen; shares compounds with MOR-DOR inv ag-1; HTR5A-expressing cells, luminescence, inverse agonism; inhibition, % at 9.3 µM; 580 tested, under 10 active;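 also: 0% = cells with DMSO and 100% = no-cell wells with DMSO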
MOR-DOR inv ag-2: inverse agonist of OPRM1-OPRD1 heterodimerization in HTR5A counter-screen; shares compounds with HTR5A inv ag; U2OS counter-screen cells, complementation luminescence; inhibition, % at 9.3 µM; 190 tested, under 10 active;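 also: 0% = cells with DMSO and 100% = wells without cells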
HTR5A inv conf: HTR5A (human) inverse agonism, confirmation; inhibition, % at 9.3 µM; HTR5A-expressing cells, luminescence; shares compounds with HTR5A inv ag; 190 tested, under 10 active;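 also: 0% = cells with DMSO and 100% = no cells with DMSO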
MOR-DOR ag-2: opioid heterodimer agonism, HTR5A counter-screen; 800 tested, 13% active; U2OS counter-screen cells, complementation luminescence, 3 h; activation, % at 9.3 µM; shares compounds with HTR5A ag ctr; AID 504913; in the data active = activation above about 18%
HTR5A ag confirm: HTR5A (human) agonism, confirmation; shares compounds with HTR5A ag ctr; AID 504915; activation, % at 9.3 µM; 800 tested, 17% active; HTR5A agonist cell assay, luminescence; in the data active = activation above about 17%;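 also: 0% = cells with vehicle only and 100% = full reference agonist response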
* = called active by the depositor; ? = inconclusive; . = not tested or not shown. Compounds with a hit are over-represented: about 1.3% of the library has one in this group of screens. Unless noted, no rule for the calls is given here.

SMILES	MOR-DOR inv ag-1	Yeast superoxide	MOR-DOR ag-1	HTR5A ag ctr	PvdQ inh	HTR5A inv ag	OPRM1-D1 inv cf	HTR5A inv ctr2	others
CN(C)c1ccc(/C=C/c2cc[n+](C)c3ccccc23)cc1	28	.	-5	-10	-17	38*	.	.	MOR-DOR inv ag-2=-485;HTR5A inv conf=-16
CC(=NCCC1=CCCCC1)c1c(O)n(-c2ccccc2)c(=O)[nH]c1=O	.	116	.	.	.	.	.	.
COC(=O)C1=C(c2ccc(OC(F)(F)F)cc2)C[C@@H]2CC[C@H]1N2C(=O)NCc1cccc2ccccc12	-35	99	6	0	-4	11	.	.
CCN(CC)c1ccc(N=Cc2c(O)n(-c3ccccc3C)c(=O)[nH]c2=O)cc1	-18	109	3	18*	0	-26	.	.	MOR-DOR ag-2=13;HTR5A ag confirm=5
CC1=C(N2CC2)C(=O)C(CO)=C(N2CC2)C1=O	42*	.	-10	-8	-11	30	-4	0
COC(=O)C1=C(c2c(C)noc2C)C[C@@H]2CC[C@H]1N2C(=O)NCc1ccco1	7	97	-1	11	1	-13	.	.
CC(=NCCc1c[nH]c2ccccc12)c1c(O)n(Cc2ccccc2)c(=O)[nH]c1=O	4	95	-1	8	-20	-82	.	.
Cc1cccc(NC(=O)[C@@H](NC(=O)N2C[C@H]3C[C@@H](C2)c2cccc(=O)n2C3)C(C)C)c1	12	95	-2	2	4	-11	.	.
CC1CCN(CC(=O)c2ccccc2Cl)CC1	40*	111	-8	2	?	-5	25	1
CC1CN(O)C2CCc3nonc3C12O (stereo unspecified)	43*	104	-9	-9	-1	22	-23	-6
c1ccc(C2N3CCCN23)cc1 (stereo unspecified)	-2	104	0	2	-11	10	.	.
C[C@H]1CCC/C=C/[C@@H]2C[C@H](O)C[C@H]2[C@H](O)/C=C/C(=O)O1	33*	98	-6	-2	5	0	-11	-4
CC(C)(C#CCCCCC#CC(C)(C)[N+](C)(C)C)[N+](C)(C)C	.	112	.	.	.	.	.	.
Cc1cccc(CSc2nc3c(cc2C#N)CN(C)CC3)c1	18	104	-3	20*	-3	-51	.	.	MOR-DOR ag-2=0;HTR5A ag confirm=0
COC(=O)C1=C(c2ccc(OCc3ccccc3)cc2)C[C@@H]2CC[C@H]1N2C(=O)NC1CCN(Cc2ccccc2)CC1	-24	93	4	0	7	-7	.	.
ON1C2CCCCC2N(O)C1c1ccccc1 (stereo unspecified)	45*	106	-8	3	-10	15	-37	-21
CC1CCCCC1NC(=O)CNC(=S)N1CC2CC(C1)c1cccc(=O)n1C2 (stereo unspecified)	-4	128	1	2	-2	6	.	.
CC1CN(CC(=O)c2ccccc2Cl)CC(C)O1 (stereo unspecified)	5	119	-1	-2	-15	6	.	.
CCC(=NCCc1c[nH]c2ccccc12)c1c(O)n(-c2ccc(C)cc2)c(=O)[nH]c1=O	2	96	0	19*	3	-113	.	.	MOR-DOR ag-2=0;HTR5A ag confirm=-8
CCCCn1c(NS(=O)(=O)c2ccc(C)cc2)c(C(=O)OCC)c2nc3ccccc3nc21	22	87	-4	2	-6	4	.	.
CCCCn1c(NC(=O)c2ccco2)c(C(=O)OCC)c2nc3ccccc3nc21	45*	131	-8	-1	-7	2	-14	-12
Clc1cc(I)cc(Cl)c1NC1=NCCN1	6	117	-1	43*	-10	-154	.	.	MOR-DOR ag-2=1;HTR5A ag confirm=-1
CCCCC/C(=N/O)c1c(C)[nH]c2ccccc12	-32	114	6	15*	-11	-40	.	.	MOR-DOR ag-2=4;HTR5A ag confirm=2
Nc1cc(Cl)c2nonc2c1[N+](=O)[O-]	40*	115	-8	-8	-15	0	11	11
CC(=O)OC1C(=O)OCC23CCC4(C)OC4C2OC2CC(OC(=O)C=CC=CC(=O)OCCC1C)C3(C)C21CO1 (stereo unspecified)	12	.	-3	-3	-15	12	.	.
SMILES	MOR-DOR inv ag-1	Yeast superoxide	MOR-DOR ag-1	HTR5A ag ctr	PvdQ inh	HTR5A inv ag	OPRM1-D1 inv cf	HTR5A inv ctr2	others
COc1cc(C)cc2oc(=O)c(CC(=O)N3C[C@H]4C[C@@H](C3)c3cccc(=O)n3C4)c(C)c12	5	94	-1	-1	-21	18	.	.
CN1C[C@H](CO)C=C2c3cccc4[nH]cc(c34)C[C@H]21	-22	98	4	60*	-4	13	.	.	MOR-DOR ag-2=11;HTR5A ag confirm=2
CC1CCCN(CC(=O)c2ccc(Cl)c(Cl)c2)C1 (stereo unspecified)	71*	107	-14	-6	-4	25	66*	5
CN1CCc2nc(SCc3ccccc3Br)c(C#N)cc2C1	8	88	-2	-5	-7	-39	.	.
Cc1ccc(N/N=C/c2c(O)n(-c3ccccc3)c(=O)[nH]c2=O)cc1	32*	122	-7	0	-12	0	-10	-1
O=c1c([N+](=O)[O-])cn(O)cc1[N+](=O)[O-]	3	.	-1	-4	-15	15	.	.
CC1=C[C@@H]2c3cccc4[nH]cc(c34)C[C@H]2N(C)C1	-23	110	5	26*	-15	-93	.	.	MOR-DOR ag-2=1;HTR5A ag confirm=34*
CCOc1ccc2nc(N=Nc3c(O)[nH]c(=S)[nH]c3=O)sc2c1	32*	120	-7	-1	-10	38	7	5
CCCCOCCCn1c(N)c(C(=O)OCCOC)c2nc3ccccc3nc21	33*	100	-7	1	-28	-2	-9	-5
COc1ccc(CN2Cc3cnnn3-c3ccccc3C2C)cc1 (stereo unspecified)	10	.	-2	-4	-9	13	.	.
COC(COC(N)=O)C1=C(N2CC2)C(=O)C(C)=C(N2CC2)C1=O (stereo unspecified)	-13	.	3	1	-5	-3	.	.
CCC(=NCCc1c[nH]c2ccccc12)c1c(O)n(C)c(=O)n(C)c1=O	-7	109	1	40*	-6	-124	.	.	MOR-DOR ag-2=1;HTR5A ag confirm=1
